Results published in publication PMC7862700, “An all-to-all approach to the identification of sequence-specific readers for epigenetic DNA modifications on cytosine”.

Experiments:
Assay in all cases: DAPPL (digital affinity profiling via proximity ligation, sequencing); 10 mM Tris-HCl pH 7.5, 50 mM NaCl, 1 mM DTT, 4% glycerol, room temperature, 30 min; GST-TFs on glutathione beads, 16-mer random dsDNA library, 0.1% formaldehyde crosslink after washing; high values mean tight binding
FEV = molecular target: T1, FEV (Homo sapiens, UniProt Q99581 1-238); settings: protein: recombinant; tags: N-terminal GST; dsDNA, one strand shown
T1 sequence: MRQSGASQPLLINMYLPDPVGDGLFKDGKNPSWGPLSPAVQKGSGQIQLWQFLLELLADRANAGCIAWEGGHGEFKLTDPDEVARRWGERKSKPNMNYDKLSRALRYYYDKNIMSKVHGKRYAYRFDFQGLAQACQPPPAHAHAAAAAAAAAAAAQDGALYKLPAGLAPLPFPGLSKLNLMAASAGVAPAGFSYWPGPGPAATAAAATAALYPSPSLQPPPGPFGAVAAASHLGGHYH
Summary of the method: (§1)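 Yeast served to express human transcription factors as GST fusions, which were then captured on glutathione beads and labelled with DNA barcodes. Pooled with a tag-only sample, they were incubated with 200 nmole of a 16-mer random double-stranded DNA library for 30 min at room temperature in Tris/NaCl/DTT/glycerol buffer, washed, crosslinked with 0.1% formaldehyde, ligated by proximity, amplified by PCR and sequenced. Dividing each hexamer's read frequency for a factor by its frequency for the tag-only sample gives the binding signal.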

ETV5 = ETV5 (Homo sapiens, UniProt P41161 1-510); settings: protein: recombinant; tags: N-terminal GST; dsDNA, one strand shown
ETV5, sequence (P41161 whole entry): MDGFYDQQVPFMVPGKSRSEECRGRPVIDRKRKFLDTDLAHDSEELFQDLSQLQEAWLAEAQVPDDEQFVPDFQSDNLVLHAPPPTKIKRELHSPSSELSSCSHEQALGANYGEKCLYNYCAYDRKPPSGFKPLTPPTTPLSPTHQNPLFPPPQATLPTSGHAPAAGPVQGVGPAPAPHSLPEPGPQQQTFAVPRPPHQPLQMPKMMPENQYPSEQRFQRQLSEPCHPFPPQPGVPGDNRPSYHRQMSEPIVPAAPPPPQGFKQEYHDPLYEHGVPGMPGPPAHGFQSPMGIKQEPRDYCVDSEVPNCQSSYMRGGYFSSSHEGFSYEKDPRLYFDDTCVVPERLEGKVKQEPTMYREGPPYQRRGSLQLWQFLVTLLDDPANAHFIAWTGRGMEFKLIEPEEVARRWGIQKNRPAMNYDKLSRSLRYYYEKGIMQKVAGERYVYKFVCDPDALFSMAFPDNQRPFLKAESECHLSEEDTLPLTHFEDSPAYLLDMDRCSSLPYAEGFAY
Summary of the method: as §1

HSF1 = HSF1 (Homo sapiens, UniProt Q00613 1-529); settings: protein: recombinant; tags: N-terminal GST; chain copies: 3; dsDNA, one strand shown
HSF1, sequence (Q00613 whole entry): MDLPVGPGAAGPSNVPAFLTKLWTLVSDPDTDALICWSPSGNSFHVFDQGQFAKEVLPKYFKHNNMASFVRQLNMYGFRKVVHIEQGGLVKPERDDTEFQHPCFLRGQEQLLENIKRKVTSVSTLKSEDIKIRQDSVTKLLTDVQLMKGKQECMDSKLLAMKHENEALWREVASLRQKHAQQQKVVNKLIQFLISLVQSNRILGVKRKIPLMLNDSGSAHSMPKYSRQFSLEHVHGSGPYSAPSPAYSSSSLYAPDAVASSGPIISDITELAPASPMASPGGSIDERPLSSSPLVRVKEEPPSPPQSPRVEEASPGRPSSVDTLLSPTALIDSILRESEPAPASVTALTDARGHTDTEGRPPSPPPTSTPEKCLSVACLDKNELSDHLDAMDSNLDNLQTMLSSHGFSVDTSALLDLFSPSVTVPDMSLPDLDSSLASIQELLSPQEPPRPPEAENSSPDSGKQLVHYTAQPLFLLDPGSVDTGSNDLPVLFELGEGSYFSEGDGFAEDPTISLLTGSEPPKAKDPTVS
Summary of the method: as §1

SPIC = molecular target: T2, SPIC (Homo sapiens, UniProt Q8N5J4 1-248); settings: protein: recombinant; tags: N-terminal GST; dsDNA, one strand shown
T2 sequence: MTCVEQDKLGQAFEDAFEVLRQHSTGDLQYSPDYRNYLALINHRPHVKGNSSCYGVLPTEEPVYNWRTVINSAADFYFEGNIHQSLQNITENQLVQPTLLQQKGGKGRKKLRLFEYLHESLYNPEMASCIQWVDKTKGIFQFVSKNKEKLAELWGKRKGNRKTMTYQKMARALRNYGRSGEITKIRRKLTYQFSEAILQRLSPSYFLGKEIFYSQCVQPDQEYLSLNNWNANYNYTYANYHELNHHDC
Summary of the method: as §1

ELF4 = ELF4 (Homo sapiens, UniProt Q99607 1-663); settings: protein: recombinant; tags: N-terminal GST; dsDNA, one strand shown
ELF4, sequence (Q99607 whole entry): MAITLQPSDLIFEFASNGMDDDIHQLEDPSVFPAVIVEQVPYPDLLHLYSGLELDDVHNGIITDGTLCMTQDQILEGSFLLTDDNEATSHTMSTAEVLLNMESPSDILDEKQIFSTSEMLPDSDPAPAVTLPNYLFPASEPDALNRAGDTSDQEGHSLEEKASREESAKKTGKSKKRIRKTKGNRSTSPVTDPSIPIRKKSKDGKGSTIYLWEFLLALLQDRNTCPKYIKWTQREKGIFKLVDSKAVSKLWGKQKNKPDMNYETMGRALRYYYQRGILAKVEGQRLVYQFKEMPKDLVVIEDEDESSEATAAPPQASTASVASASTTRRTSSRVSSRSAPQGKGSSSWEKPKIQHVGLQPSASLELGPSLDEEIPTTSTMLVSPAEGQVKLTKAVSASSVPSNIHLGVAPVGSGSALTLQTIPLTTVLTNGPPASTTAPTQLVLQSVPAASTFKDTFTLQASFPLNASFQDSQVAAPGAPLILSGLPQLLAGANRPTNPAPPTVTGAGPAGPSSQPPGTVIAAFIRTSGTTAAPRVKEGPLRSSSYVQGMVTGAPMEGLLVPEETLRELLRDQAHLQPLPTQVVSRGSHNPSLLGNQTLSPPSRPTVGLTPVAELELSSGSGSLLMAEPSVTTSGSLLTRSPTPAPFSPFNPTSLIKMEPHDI
Summary of the method: as §1

ELK4 = molecular target: T3, ELK4 (Homo sapiens, UniProt P28324-2 1-405); settings: protein: recombinant; tags: N-terminal GST; dsDNA, one strand shown
T3 sequence: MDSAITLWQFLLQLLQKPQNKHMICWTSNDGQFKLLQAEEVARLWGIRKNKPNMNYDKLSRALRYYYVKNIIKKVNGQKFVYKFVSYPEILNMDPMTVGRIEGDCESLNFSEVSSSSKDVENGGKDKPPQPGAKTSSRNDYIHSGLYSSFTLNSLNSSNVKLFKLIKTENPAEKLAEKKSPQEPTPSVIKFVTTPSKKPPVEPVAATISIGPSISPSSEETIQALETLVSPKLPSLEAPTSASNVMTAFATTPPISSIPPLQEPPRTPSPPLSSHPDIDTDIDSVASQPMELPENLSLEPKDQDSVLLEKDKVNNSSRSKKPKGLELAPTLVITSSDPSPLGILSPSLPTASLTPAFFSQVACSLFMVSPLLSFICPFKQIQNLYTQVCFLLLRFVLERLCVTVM
Summary of the method: as §1

ETV2 = molecular target: T4, ETV2 (Homo sapiens, UniProt O00321 1-342); settings: protein: recombinant; tags: N-terminal GST; dsDNA, one strand shown
T4 sequence: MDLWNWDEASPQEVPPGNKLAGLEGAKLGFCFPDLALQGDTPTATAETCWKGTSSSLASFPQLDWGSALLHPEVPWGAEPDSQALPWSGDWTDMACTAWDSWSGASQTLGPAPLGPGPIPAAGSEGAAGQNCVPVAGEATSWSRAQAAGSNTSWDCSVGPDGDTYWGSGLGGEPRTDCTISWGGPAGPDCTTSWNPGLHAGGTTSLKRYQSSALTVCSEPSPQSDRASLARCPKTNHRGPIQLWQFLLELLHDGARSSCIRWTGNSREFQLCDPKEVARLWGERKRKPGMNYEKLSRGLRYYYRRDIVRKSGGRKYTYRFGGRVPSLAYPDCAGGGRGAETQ
Summary of the method: as §1

ELF3 = molecular target: T5, ELF3 (Homo sapiens, UniProt P78545 1-371); settings: protein: recombinant; tags: N-terminal GST; dsDNA, one strand shown
T5 sequence: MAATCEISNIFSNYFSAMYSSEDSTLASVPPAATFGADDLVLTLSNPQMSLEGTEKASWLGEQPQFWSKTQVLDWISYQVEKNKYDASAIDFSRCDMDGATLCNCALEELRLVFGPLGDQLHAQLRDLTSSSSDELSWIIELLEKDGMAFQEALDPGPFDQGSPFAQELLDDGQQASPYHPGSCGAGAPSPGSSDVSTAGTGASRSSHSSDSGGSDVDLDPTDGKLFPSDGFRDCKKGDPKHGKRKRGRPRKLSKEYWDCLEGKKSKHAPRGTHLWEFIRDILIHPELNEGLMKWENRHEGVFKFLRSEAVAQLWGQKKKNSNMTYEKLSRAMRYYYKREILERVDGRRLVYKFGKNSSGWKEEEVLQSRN
Summary of the method: as §1

CRX = CRX (Homo sapiens, UniProt O43186 1-299); settings: protein: recombinant; tags: N-terminal GST; dsDNA, one strand shown
CRX, sequence (O43186 whole entry): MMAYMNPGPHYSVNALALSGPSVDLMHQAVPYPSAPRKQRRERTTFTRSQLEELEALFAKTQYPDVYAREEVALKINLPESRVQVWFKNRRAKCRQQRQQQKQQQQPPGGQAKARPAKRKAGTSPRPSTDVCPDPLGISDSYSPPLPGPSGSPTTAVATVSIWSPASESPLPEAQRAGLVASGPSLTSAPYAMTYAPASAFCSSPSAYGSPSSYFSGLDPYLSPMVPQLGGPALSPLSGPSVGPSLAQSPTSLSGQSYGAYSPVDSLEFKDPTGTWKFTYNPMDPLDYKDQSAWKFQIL
Summary of the method: as §1

ETV1 = ETV1 (Homo sapiens, UniProt P50549 1-477); settings: protein: recombinant; tags: N-terminal GST; dsDNA, one strand shown
ETV1, sequence (P50549 whole entry): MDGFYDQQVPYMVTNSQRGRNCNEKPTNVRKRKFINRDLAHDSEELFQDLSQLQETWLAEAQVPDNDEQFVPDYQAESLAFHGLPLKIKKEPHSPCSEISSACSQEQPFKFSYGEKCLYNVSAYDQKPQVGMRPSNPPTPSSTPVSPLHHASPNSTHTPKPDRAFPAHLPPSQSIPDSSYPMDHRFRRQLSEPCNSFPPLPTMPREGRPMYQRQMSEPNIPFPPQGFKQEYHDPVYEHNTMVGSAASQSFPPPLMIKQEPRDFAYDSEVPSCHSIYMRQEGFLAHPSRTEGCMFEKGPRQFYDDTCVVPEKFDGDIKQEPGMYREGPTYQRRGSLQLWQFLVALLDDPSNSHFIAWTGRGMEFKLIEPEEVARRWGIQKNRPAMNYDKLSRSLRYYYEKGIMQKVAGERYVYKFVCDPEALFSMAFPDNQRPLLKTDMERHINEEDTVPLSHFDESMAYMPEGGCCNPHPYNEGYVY
Summary of the method: as §1

ERF = molecular target: T6, ERF (Homo sapiens, UniProt P50548 1-548); settings: protein: recombinant; tags: N-terminal GST; dsDNA, one strand shown
T6 sequence: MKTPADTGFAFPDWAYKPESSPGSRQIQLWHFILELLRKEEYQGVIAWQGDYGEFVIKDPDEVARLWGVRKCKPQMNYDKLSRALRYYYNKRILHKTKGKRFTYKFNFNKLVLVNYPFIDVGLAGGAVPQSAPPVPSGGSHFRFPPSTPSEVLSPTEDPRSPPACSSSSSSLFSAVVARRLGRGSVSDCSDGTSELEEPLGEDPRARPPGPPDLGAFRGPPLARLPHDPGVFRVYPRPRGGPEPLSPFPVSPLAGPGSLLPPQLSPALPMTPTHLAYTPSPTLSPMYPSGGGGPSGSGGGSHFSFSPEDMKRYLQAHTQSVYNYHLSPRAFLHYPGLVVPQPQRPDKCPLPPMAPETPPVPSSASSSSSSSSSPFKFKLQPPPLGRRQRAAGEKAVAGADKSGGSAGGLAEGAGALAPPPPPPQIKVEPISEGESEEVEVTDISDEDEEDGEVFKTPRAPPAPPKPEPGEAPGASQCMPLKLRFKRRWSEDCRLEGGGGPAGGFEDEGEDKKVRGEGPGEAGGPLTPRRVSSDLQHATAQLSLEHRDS
Summary of the method: as §1

ETV3L = molecular target: T7, ETV3L (Homo sapiens, UniProt Q6ZN32 1-361); settings: protein: recombinant; tags: N-terminal GST; dsDNA, one strand shown
T7 sequence: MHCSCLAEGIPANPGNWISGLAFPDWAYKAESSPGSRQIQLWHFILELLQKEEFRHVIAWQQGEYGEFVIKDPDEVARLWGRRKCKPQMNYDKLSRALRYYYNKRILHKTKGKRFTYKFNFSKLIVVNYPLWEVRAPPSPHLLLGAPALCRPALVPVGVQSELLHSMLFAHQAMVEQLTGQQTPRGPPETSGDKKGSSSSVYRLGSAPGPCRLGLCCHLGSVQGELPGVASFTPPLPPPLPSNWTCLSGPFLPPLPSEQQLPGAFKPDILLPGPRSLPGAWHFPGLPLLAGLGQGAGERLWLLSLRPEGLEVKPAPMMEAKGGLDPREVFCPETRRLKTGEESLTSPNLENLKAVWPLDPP
Summary of the method: as §1

ETS2 = molecular target: T8, ETS2 (Homo sapiens, UniProt P15036 1-469); settings: protein: recombinant; tags: N-terminal GST; dsDNA, one strand shown
T8 sequence: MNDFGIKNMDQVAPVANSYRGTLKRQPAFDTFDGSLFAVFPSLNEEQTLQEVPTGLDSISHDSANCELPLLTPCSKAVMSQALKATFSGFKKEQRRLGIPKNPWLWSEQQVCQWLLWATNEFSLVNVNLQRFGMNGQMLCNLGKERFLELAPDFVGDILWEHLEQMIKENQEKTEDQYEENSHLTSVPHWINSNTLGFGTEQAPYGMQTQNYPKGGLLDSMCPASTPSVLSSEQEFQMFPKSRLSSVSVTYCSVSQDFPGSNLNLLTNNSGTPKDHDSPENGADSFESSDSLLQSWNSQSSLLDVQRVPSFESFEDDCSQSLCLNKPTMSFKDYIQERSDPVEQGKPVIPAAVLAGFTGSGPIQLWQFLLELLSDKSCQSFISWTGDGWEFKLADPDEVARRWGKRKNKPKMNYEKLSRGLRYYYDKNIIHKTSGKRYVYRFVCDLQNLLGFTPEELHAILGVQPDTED
Summary of the method: as §1

SPDEF = molecular target: T9, SPDEF (Homo sapiens, UniProt O95238 1-335); settings: protein: recombinant; tags: N-terminal GST; dsDNA, one strand shown
T9 sequence: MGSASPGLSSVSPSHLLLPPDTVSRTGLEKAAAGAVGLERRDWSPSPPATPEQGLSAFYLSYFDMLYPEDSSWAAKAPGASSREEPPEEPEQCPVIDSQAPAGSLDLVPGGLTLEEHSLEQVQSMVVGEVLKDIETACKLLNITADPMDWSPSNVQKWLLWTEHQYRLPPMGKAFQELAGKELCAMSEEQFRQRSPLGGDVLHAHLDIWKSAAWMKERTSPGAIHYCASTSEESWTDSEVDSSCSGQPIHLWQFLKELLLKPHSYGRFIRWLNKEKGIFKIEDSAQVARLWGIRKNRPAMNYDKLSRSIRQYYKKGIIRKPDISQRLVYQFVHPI
Summary of the method: as §1

ETV7 = molecular target: T10, ETV7 (Homo sapiens, UniProt Q9Y603 1-341); settings: protein: recombinant; tags: N-terminal GST; dsDNA, one strand shown
T10 sequence: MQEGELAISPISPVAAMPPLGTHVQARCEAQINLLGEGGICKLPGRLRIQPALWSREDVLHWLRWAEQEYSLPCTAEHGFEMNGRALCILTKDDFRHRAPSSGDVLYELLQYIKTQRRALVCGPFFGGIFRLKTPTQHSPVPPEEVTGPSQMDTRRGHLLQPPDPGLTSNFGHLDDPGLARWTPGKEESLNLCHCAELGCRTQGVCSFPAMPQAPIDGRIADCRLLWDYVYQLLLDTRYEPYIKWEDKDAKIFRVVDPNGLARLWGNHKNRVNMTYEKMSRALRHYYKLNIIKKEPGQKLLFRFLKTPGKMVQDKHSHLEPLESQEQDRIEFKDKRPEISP
Summary of the method: as §1

ELF5 = molecular target: T11, ELF5 (Homo sapiens, UniProt Q9UKW6-2 1-255); settings: protein: recombinant; tags: N-terminal GST; dsDNA, one strand shown
T11 sequence: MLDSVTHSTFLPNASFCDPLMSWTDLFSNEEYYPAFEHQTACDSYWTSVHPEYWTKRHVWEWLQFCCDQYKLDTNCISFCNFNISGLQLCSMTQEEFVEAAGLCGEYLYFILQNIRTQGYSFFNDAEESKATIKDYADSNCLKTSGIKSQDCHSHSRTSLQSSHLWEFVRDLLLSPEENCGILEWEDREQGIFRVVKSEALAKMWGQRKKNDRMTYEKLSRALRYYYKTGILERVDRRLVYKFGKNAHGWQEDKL
Summary of the method: as §1

ETV3 = molecular target: T12, ETV3 (Homo sapiens, UniProt P41162-2 1-143); settings: protein: recombinant; tags: N-terminal GST; dsDNA, one strand shown
T12 sequence: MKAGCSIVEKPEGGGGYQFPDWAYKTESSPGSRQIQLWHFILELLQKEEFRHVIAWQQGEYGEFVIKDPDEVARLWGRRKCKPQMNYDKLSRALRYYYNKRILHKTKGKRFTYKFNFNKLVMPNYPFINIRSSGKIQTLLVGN
Summary of the method: as §1

ETV6 = ETV6 (Homo sapiens, UniProt P41212 1-452); settings: protein: recombinant; tags: N-terminal GST; dsDNA, one strand shown
ETV6, sequence (P41212 whole entry): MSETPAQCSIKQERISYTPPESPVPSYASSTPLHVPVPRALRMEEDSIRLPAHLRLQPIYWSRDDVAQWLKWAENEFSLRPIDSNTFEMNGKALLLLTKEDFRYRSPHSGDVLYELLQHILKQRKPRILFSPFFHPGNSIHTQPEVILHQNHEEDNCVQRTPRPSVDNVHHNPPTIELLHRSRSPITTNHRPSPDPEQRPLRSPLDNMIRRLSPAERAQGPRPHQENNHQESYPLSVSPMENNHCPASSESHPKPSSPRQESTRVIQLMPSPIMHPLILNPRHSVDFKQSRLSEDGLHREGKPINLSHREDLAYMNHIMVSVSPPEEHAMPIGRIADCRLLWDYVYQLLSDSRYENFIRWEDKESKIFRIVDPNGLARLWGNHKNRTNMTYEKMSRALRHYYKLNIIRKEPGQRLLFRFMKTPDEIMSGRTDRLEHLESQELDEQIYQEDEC
Summary of the method: as §1

Q: What does the source list for TTTACG?
A: binding signal (FEV): 1.26 fold enrichment (6-mer frequency, TF over GST control); binding signal (ETV5): 1.28 fold enrichment (6-mer frequency, TF over GST control); binding signal (HSF1): 1.32 fold enrichment (6-mer frequency, TF over GST control); binding signal (SPIC): 1.24 fold enrichment (6-mer frequency, TF over GST control); binding signal (ELF4): 1.32 fold enrichment (6-mer frequency, TF over GST control); binding signal (ELK4): 1.29 fold enrichment (6-mer frequency, TF over GST control); binding signal (ETV2): 1.33 fold enrichment (6-mer frequency, TF over GST control); binding signal (ELF3): 1.28 fold enrichment (6-mer frequency, TF over GST control); binding signal (CRX): 1.62 fold enrichment (6-mer frequency, TF over GST control); binding signal (ETV1): 1.32 fold enrichment (6-mer frequency, TF over GST control); binding signal (ERF): 1.22 fold enrichment (6-mer frequency, TF over GST control); binding signal (ETV3L): 1.31 fold enrichment (6-mer frequency, TF over GST control); binding signal (ETS2): 1.29 fold enrichment (6-mer frequency, TF over GST control); binding signal (SPDEF): 1.26 fold enrichment (6-mer frequency, TF over GST control); binding signal (ETV7): 1.25 fold enrichment (6-mer frequency, TF over GST control); binding signal (ELF5): 1.32 fold enrichment (6-mer frequency, TF over GST control); binding signal (ETV3): 1.19 fold enrichment (6-mer frequency, TF over GST control); binding signal (ETV6): 1.27 fold enrichment (6-mer frequency, TF over GST control)
